In PubChem BioAssay:
The source made the active and inactive calls.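 How the source made its calls, unless noted: active means visually confirmed hit in the image check and inhibition above 20%; inconclusive means visually confirmed hit but inhibition not above 20%; inactive means no visual hit in the image check.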

Key:
[1] = inhibitors of TNFa-induced NFkB p65 translocation, primary screen, imaging, HUVEC, MLSMR starter and 10KST1 sets (AID 438;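 active means inhibition above 20% together with a positive visual image hit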;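 further: compound added about 3h40 before a 20 min TNFalpha stimulation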;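 on inhibition: signal is the nuclear over cytoplasmic p65 intensity ratio per well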); details: HUVEC TNFa-induced p65 nuclear translocation; cell count: measured here: nuclei count (cytotoxicity indicator), at 2.08 µM unless noted; inhibition: at 2 µM, stronger effect = higher value unless noted
[2] = endothelial E-selectin expression blockers – imaging, HUVEC, immunofluorescence, MLSMR starter and 10KST1 sets, primary screen (AID 487); details: HUVEC TNFalpha-induced E-selectin immunofluorescence imaging, at 2 µM; inhibition: stronger effect = higher value; nuclei count: measured here: cell number, toxicity;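 on inhibition: signal is fraction of cell area covered by stained E-selectin grains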;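 on nuclei count: 100% = median nuclei count of all wells on the same plate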
[3] = Primary imaging screen for DUSP6 inhibitors that restore phospho-Erk in transfected HeLa cells, chemical complementation (AID 609;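 active means compounds giving at least 50% inhibition in the cell-based MKP-3 phosphatase rescue imaging test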;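 on inhibition: phospho-Erk level distribution per well compared with pooled transfected vehicle control wells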); details: HeLa MKP-3 transfected, phospho-Erk imaging KS statistic, at 10 µM
[4] = molecular target: Dual specificity protein phosphatase 6 (Homo sapiens) (UniProt Q16828); experiment: as above; details: HeLa MKP-3 transfected, phospho-Erk imaging KS statistic, at 10 µM, stronger effect = higher value
Chain of Dual specificity protein phosphatase 6 (Homo sapiens) (Q16828 whole entry, looked up): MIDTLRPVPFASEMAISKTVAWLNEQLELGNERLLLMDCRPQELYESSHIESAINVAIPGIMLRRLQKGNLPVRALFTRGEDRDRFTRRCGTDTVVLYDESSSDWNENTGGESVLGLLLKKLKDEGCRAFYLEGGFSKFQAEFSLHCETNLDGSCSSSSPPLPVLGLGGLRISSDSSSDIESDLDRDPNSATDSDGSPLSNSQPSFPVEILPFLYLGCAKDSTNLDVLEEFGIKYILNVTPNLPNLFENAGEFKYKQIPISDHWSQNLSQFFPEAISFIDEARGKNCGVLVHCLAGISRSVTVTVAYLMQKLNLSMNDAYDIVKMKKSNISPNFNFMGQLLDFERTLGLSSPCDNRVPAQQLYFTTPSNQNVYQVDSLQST

[5] = molecular target: Voltage-gated potassium channel subunit beta-2 (Rattus norvegicus) (UniProt P62483); experiment: inhibitors of rat Kvbeta2 reductase activity – biochemical, NADPH fluorescence, primary screen (AID 622;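 active means fluorescence slope higher than the sample average by over 3 SD, cut at about -0.22 in these data, passing the limit was not always enough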;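 further: slope of raw intensity against log time taken from 70 to 1610 s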); details: recombinant KvBeta, 4-cyanobenzaldehyde reduction, at 10 µM, stronger effect = higher value
Chain of Voltage-gated potassium channel subunit beta-2 (Rattus norvegicus) (P62483 whole entry, looked up): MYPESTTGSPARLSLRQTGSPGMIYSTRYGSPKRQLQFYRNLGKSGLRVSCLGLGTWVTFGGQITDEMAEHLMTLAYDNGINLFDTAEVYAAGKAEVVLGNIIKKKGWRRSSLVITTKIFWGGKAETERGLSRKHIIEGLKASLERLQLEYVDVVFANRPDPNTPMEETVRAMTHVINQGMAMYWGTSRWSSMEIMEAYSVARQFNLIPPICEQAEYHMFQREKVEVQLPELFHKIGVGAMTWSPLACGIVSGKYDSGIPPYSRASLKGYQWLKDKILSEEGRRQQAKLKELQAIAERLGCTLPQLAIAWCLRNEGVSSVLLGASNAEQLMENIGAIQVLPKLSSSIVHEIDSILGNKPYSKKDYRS

[6] = molecular target: Voltage-gated potassium channel subunit beta-2 (Rattus norvegicus) (UniProt P62483); experiment: enhancers of rat Kvbeta2 NADPH turnover – biochemical, NADPH fluorescence, primary screen (AID 623;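 active means NADPH fluorescence slope more negative than the mean of all samples by about 3 SD, 99.7% confidence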;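 further: fluorescence intensity change per second fitted from 20 to 320 s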); details: Recombinant KvBeta, NADPH fluorescence decrease slope, 10 min; at 10 µM; stronger effect = lower value
[7] = molecular target: Muscarinic acetylcholine receptor M4 (Homo sapiens) (UniProt P08173); experiment: M4-linked GIRK flux change, two-sided – cell-based, HEK293 M4/GIRK, thallium flux, BTC-AM, M4 allosteric agonist project, primary screen (AID 625;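 active means fluorescence slope after compound addition differing from the mean of all tested samples at 99.7% confidence, mostly higher but some lower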;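 further: thallium influx through GIRK channels coupled to M4 in HEK293 cells with BTC-AM dye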); details: at 10 µM, actives lie on both sides
Chain of Muscarinic acetylcholine receptor M4 (Homo sapiens) (P08173 whole entry, looked up): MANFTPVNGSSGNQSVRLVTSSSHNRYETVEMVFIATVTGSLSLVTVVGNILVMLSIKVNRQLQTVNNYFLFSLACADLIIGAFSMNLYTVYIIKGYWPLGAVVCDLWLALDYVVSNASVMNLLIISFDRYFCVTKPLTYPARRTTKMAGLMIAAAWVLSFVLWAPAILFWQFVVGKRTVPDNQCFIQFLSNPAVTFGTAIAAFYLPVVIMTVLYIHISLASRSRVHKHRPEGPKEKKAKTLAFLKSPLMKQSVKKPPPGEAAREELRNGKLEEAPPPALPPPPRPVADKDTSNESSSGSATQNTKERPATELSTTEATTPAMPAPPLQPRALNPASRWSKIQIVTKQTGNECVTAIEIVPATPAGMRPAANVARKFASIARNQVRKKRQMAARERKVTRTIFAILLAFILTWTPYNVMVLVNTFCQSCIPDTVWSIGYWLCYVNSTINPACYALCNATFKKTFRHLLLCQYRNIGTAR

[8] = inhibitors of larval lipid processing in zebrafish, primary screen, whole organism, PED6 fluorescence, gall bladder and intestine (AID 686;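 active means a full or partial loss of lipid-probe fluorescence in the fish gall bladder, intestine or both, judged by eye; inactive means no fluorescence loss, or compound toxic to the fish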;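 further: larvae 5 to 7 days old with five fish per well; signal comes from phospholipase A2 cleavage of quenched PED6 carried via bile; overnight exposure to compound and PED6 before scoring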); details: Zebrafish larvae PED6 lipid processing, fluorescence scoring
[9] = loss of swimming-algae plug formation – whole organism, Chlamydomonas reinhardtii, WT vs cilia-less mutant, absorbance, 96-well, primary screen (AID 463189;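 active means inhibition at or above 50% relative to wild type and mutant plate controls; inactive means inhibition below 50%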;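 further: 0% = wild type cc124 cells in DMSO and 100% = ciliumless bld1 mutant cells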); details: Chlamydomonas reinhardtii gravitaxis, OD600 absorbance, 2 days; at 10 µM; stronger effect = higher value
[10] = reduction of polyQ htt aggregates in cells – imaging, exon1htt(103Q)mCFP cells, high-content imaging, primary screen (AID 483;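 active means visual image review flags a hit and inhibition of aggregation exceeds 20%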;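 further: compound exposure lasted 3 days before fixation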;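 on nuclei count: percent of the per-plate median nuclei count of sample wells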); details: exon1htt(103Q)mCFP cell line, aggregate imaging, at 2 µM; inhibition of aggregation: stronger effect = higher value; nuclei count: measured here: cell count, toxicity
[11] = molecular target: Alpha-2C adrenergic receptor (Homo sapiens) (UniProt P18825); experiment: compounds altering alpha2C-coupled GIRK flux – cell-based, HEK293 alpha2C/GIRK1/2, thallium flux, primary screen (AID 624;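 active means fluorescence slope after compound addition differing from the mean of all screened samples at 99.7% confidence, in either direction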;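 further: slope of fluorescence ratio to pre-addition baseline per second over 15 to 24 s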); details: thallium flux BTC fluorescence, at 10 µM, actives lie on both sides
Chain of Alpha-2C adrenergic receptor (Homo sapiens) (P18825 whole entry, looked up): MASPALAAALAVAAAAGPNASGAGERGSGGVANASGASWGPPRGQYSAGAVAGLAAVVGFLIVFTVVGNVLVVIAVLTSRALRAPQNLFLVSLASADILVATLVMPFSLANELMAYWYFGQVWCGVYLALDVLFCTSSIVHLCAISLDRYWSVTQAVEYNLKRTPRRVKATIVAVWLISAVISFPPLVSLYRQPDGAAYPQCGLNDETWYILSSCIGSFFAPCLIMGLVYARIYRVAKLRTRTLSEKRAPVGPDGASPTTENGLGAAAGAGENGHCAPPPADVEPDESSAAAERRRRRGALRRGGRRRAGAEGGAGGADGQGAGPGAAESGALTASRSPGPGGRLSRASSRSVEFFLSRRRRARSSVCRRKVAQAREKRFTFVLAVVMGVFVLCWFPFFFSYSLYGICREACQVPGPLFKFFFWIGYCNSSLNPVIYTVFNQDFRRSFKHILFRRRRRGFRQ

[12] = blockers of RIG-like receptor reporter activation – cell-based, Sendai virus stimulus, luciferase, 10K MLSCN set, TLR/RLR signaling modifier project, primary screen (AID 602276;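 active means inhibition at or above 50% at 10 µM; inactive means inhibition below 50%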;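 further: firefly luciferase from ISG56 promoter only with Renilla not read in this screen; 0% = Sendai virus plus DMSO and 100% = medium plus DMSO without virus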); details: HEK293 RL24 IRF3 luciferase reporter, at 10 µM, stronger effect = higher value
[13] = TLR3 IRF3 reporter activation blockers – cell-based, poly I:C stimulus, luciferase, 10K MLSCN set, primary screen (AID 602277;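 active means inhibition of the reporter signal at or above 50%; inactive means inhibition below 50%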); details: HEK293-TLR3 RL24 IRF3 luciferase reporter, at 10 µM, stronger effect = higher value
[14] = measured here: cell density z-score
[15] = measured here: nuclear c-Myc green intensity z-score
[16] = measured here: nuclear pErk red intensity z-score, stronger effect = higher value

For `Cn1c(O)c(C=NCCCNC2CCCCC2)c(=O)n(C)c1=O`, the cell count [1] was 420, the inhibition [1] was 1.2% (inactive) and the inhibition [2] was -81.5% (inactive). It also gave a nuclei count [2] of 131%, a z-score [3, 14] of 0.261 and a z-score [3, 15] of -0.315. For the same compound, the z-score [3, 16] was -0.515, the inhibition [4] was 26.5% (inactive) and the fluorescence slope [5] was -0.469 (inactive). The NADPH fluorescence slope [6] was -0.000127 (inactive), the fluorescence slope [7] was 0.00413 (inactive) and the outcome [8] was “inactive”. For the same compound, the inhibition [9] was -2.14% (inactive).

For `Nc1c(C(=O)NCc2ccco2)c2nc3ccccc3nc2n1CCN1CCCCC1`, the cell count [1] was 676, the inhibition [1] was 18.1% (inactive) and the inhibition [2] was 50.8% (inactive). For the same compound, the nuclei count [2] was 138%, the z-score [3, 14] was -0.477 and the z-score [3, 15] was 2.3. For the same compound, the z-score [3, 16] was -0.0288, the inhibition [4] was -6.06% (inactive) and the fluorescence slope [5] was -0.0963 (inactive). The NADPH fluorescence slope [6] was -2.8e-05 (inactive), the fluorescence slope [7] was 0.00537 (inactive) and the outcome [8] was “inactive”. For the same compound, the inhibition [9] was 131% (active).

For `O=C(CN1C2CCC1CC(O)(c1cccnc1)C2)Nc1ccc2c(c1)OCO2` (stereo unspecified), the cell count [1] was 414, the inhibition [1] was 7.5% (inactive) and the inhibition of aggregation [10] was -3.4% (inactive). For the same compound, the nuclei count [10] was 104%, the inhibition [2] was -176% (inactive) and the nuclei count [2] was 115%. For the same compound, the fluorescence slope [5] was -0.591 (inactive), the NADPH fluorescence slope [6] was 5.6e-07 (inactive) and the slope [11] was 0.00303 (inactive). For the same compound, the inhibition [12] was 15% (inactive) and the inhibition [13] was 22.4% (inactive).

With `CCc1ccc(OCCCN=C(C)c2c(O)n(C)c(=O)n(C)c2=O)cc1` the cell count [1] was 627, the inhibition [1] was 0.2% (inactive) and the inhibition of aggregation [10] was -0.8% (inactive). For the same compound, the nuclei count [10] was 84.3%, the inhibition [2] was 23.8% (inactive) and the nuclei count [2] was 95.1%. The fluorescence slope [5] was -0.385 (inactive), the NADPH fluorescence slope [6] was 2.2e-06 (inactive) and the slope [11] was 0.00351 (inactive). For the same compound, the inhibition [12] was 11.6% (inactive) and the inhibition [13] was 14.8% (inactive).

With `Cc1ccc(C)c(NC(=O)CSc2nnc([C@@H](N)Cc3c[nH]c4ccccc34)o2)c1` the cell count [1] was 282, the inhibition [1] was 9.5% (inactive) and the inhibition of aggregation [10] was -6.6% (inactive). For the same compound, the nuclei count [10] was 103%, the inhibition [2] was -8.3% (inactive) and the nuclei count [2] was 92.8%. For the same compound, the fluorescence slope [5] was -0.428 (inactive), the NADPH fluorescence slope [6] was -1.2e-05 (inactive) and the slope [11] was 0.00513 (inactive). The inhibition [12] was 9.6% (inactive) and the inhibition [13] was 24.2% (inactive).

For `CN(C)CCOC(=O)c1cn(Cc2ccccc2)c2ccccc12`, the cell count [1] was 639, the inhibition [1] was -9.5% (inactive) and the inhibition [2] was -111% (inactive). The nuclei count [2] was 182%, the z-score [3, 14] was 1.72 and the z-score [3, 15] was -0.185. For the same compound, the z-score [3, 16] was -0.202, the inhibition [4] was -6.06% (inactive) and the fluorescence slope [5] was -0.507 (inactive). For the same compound, the NADPH fluorescence slope [6] was -6.8e-05 (inactive), the fluorescence slope [7] was 0.00681 (inactive) and the outcome [8] was “inactive”. For the same compound, the inhibition [9] was 37% (inactive).

For `Cc1c(N=Cc2c(O)n(Cc3ccco3)c(=O)[nH]c2=O)c(=O)n(-c2ccccc2)n1C`, the cell count [1] was 591, the inhibition [1] was -1.8% (inactive) and the inhibition [2] was -156% (inactive). It also gave a nuclei count [2] of 133%, a z-score [3, 14] of 0.39 and a z-score [3, 15] of 0.06. For the same compound, the z-score [3, 16] was -0.372, the inhibition [4] was 11.4% (inactive) and the fluorescence slope [5] was -0.492 (inactive). For the same compound, the NADPH fluorescence slope [6] was -0.000124 (inactive), the fluorescence slope [7] was 0.00411 (inactive) and the outcome [8] was “inactive”. For the same compound, the inhibition [9] was 11.7% (inactive).

In the case of `CCOC(=O)c1cc(C)n(CCc2cnc[nH]2)c1C`, the cell count [1] is reported as 561, the inhibition [1] is reported as 2.4% (inactive) and the inhibition [2] is reported as -44.2% (inactive). For the same compound, the nuclei count [2] was 123%, the z-score [3, 14] was -1.19 and the z-score [3, 15] was -0.0641. For the same compound, the z-score [3, 16] was 0.767, the inhibition [4] was -2.59% (inactive) and the fluorescence slope [5] was -0.47 (inactive). For the same compound, the NADPH fluorescence slope [6] was -9.2e-05 (inactive), the fluorescence slope [7] was 0.00519 (inactive) and the outcome [8] was “inactive”. The inhibition [9] was -3.61% (inactive).

For `COc1ccc2c(c1OC)C(=O)OC2c1c(O)n(C2CCCCC2)c(=O)[nH]c1=O` (stereo unspecified), the cell count [1] was 572, the inhibition [1] was -9.7% (inactive) and the inhibition [2] was -2.8% (inactive). It also gave a nuclei count [2] of 150%, a z-score [3, 14] of 0.755 and a z-score [3, 15] of 0.301. The z-score [3, 16] was 0.433, the inhibition [4] was 15.9% (inactive) and the fluorescence slope [5] was -0.379 (inactive). For the same compound, the NADPH fluorescence slope [6] was -7.1e-05 (inactive), the fluorescence slope [7] was 0.00555 (inactive) and the outcome [8] was “inactive”. For the same compound, the inhibition [9] was 6.27% (inactive).

With `O=C(c1ccco1)C12CN3CN(CN(C3)C1)C2` the cell count [1] was 403, the inhibition [1] was -7% (inactive) and the inhibition [2] was -98.3% (inactive). It also gave a nuclei count [2] of 165%, a z-score [3, 14] of -0.216 and a z-score [3, 15] of 0.212. For the same compound, the z-score [3, 16] was 0.209, the inhibition [4] was 17.4% (inactive) and the fluorescence slope [5] was -0.431 (inactive). For the same compound, the NADPH fluorescence slope [6] was -0.000115 (inactive), the fluorescence slope [7] was 0.00486 (inactive) and the outcome [8] was “inactive”. The inhibition [9] was -4.37% (inactive).

For `COc1ccc(C2SCC(=O)Nc3c2c(=O)[nH]n3C2CCCCCC2)cc1` (stereo unspecified), the cell count [1] was 564, the inhibition [1] was -7.2% (inactive) and the inhibition [2] was 70.4% (inactive). It also gave a nuclei count [2] of 96%, a z-score [3, 14] of 1.06 and a z-score [3, 15] of 0.0384. For the same compound, the z-score [3, 16] was -1.4, the inhibition [4] was 2.71% (inactive) and the fluorescence slope [5] was -0.478 (inactive). The NADPH fluorescence slope [6] was -3e-05 (inactive), the fluorescence slope [7] was 0.007 (inactive) and the outcome [8] was “inactive”. The inhibition [9] was 29.9% (inactive).

For `C=CCOC(=O)C1=C(C)OC(N)=C(C#N)C12C(=O)N(CN1CCOCC1)c1ccccc12` (stereo unspecified), the cell count [1] was 388, the inhibition [1] was 0.7% (inactive) and the inhibition [2] was -73.4% (inactive). For the same compound, the nuclei count [2] was 88.4%, the z-score [3, 14] was -0.108 and the z-score [3, 15] was 0.314. The z-score [3, 16] was 1.06, the inhibition [4] was -4.59% (inactive) and the fluorescence slope [5] was -0.515 (inactive). The NADPH fluorescence slope [6] was 2.9e-05 (inactive), the fluorescence slope [7] was 0.00467 (inactive) and the outcome [8] was “inactive”. For the same compound, the inhibition [9] was 39.6% (inactive).

In the case of `CCCCNC(=O)Nc1ccc(C(O)(C(=O)OCC)C(F)(F)F)cc1` (stereo unspecified), the cell count [1] is reported as 688, the inhibition [1] is reported as -5.9% (inactive) and the inhibition [2] is reported as -16.7% (inactive). The nuclei count [2] was 173%, the z-score [3, 14] was -0.832 and the z-score [3, 15] was -1.24. For the same compound, the z-score [3, 16] was 1.19, the inhibition [4] was 3.49% (inactive) and the fluorescence slope [5] was -0.432 (inactive). For the same compound, the NADPH fluorescence slope [6] was -4.2e-05 (inactive), the fluorescence slope [7] was 0.00537 (inactive) and the outcome [8] was “inactive”. For the same compound, the inhibition [9] was 5.22% (inactive).

In the case of `Nc1ncc(P(=S)(N2CCOCC2)N2CCOCC2)s1`, the cell count [1] is reported as 452, the inhibition [1] is reported as -2.7% (inactive) and the inhibition [2] is reported as -296% (inactive). The nuclei count [2] was 169%, the z-score [3, 14] was -0.00628 and the z-score [3, 15] was -0.183. The z-score [3, 16] was -1.06, the inhibition [4] was 4.37% (inactive) and the fluorescence slope [5] was -0.461 (inactive). For the same compound, the NADPH fluorescence slope [6] was -8.8e-05 (inactive), the fluorescence slope [7] was 0.00503 (inactive) and the outcome [8] was “inactive”. The inhibition [9] was 11.1% (inactive).
